# Screen size: about 39,000 compounds; about 3,300 (8.5%) were called active. The entries come from a sample that favours actives as a whole.
# Test system: HepG2
# Experiment: cytotoxicity call (relative viability < 0.9)
# Settings: 10 µM
row,SMILES,cytotoxicity call
1,COc1ccc(S(=O)(=O)Nc2ccc3c(c2)C(=O)N([C@H](C)CO)C[C@H](C)[C@@H](CN(C)S(=O)(=O)c2ccccc2)O3)cc1,inactive
2,C[C@H](CO)N1C[C@H](C)[C@H](CN(C)CC2CC2)OCCCC[C@H](C)Oc2ccc(NC(=O)CCC(F)(F)F)cc2C1=O,inactive
3,C[C@@H]1CN([C@@H](C)CO)C(=O)c2cc(NC(=O)Cc3cn(C)c4ccccc34)ccc2O[C@H]1CN(C)CC1CCCCC1,inactive
4,O=C1CN(N=Cc2ccc(-c3ccc([N+](=O)[O-])cc3)o2)C(=O)[N-]1.[Na+],inactive
5,NC(=O)[C@H]1[C@@H]2C(=O)O[C@@H](c3ccccc3)[C@@H](c3ccccc3)N2[C@@H](c2ccccc2OCCO)[C@]12C(=O)Nc1ccc(C#CC3=CCCCC3)cc12,active
6,NCCCN,inactive
7,c1cnc2c(SCc3nc4ccccc4s3)cccc2c1,active
8,C[C@H]1CCCCO[C@H](CN(C)C(=O)Nc2cccc3ccccc23)[C@@H](C)CN([C@@H](C)CO)C(=O)c2cc(NC(=O)NC3CCCCC3)ccc2O1,inactive
9,Cc1cc(F)ccc1S(=O)(=O)N1[C@@H]2CC[C@@H](C2)[C@H]1c1nc2cccc(OCc3ccc(F)cc3)c2[nH]1,inactive
10,COc1ccc2c(=O)ccoc2c1,inactive
11,Cn1cnc([N+](=O)[O-])c1Cl,inactive
12,C[C@H]1CN([C@@H](C)CO)C(=O)Cc2cc(NS(=O)(=O)c3ccc(F)cc3)ccc2O[C@H]1CN(C)Cc1ccc(Cl)c(Cl)c1,active
13,C[C@H]1CN([C@@H](C)CO)C(=O)c2cc(-c3cccnc3)cnc2O[C@H]1CN(C)Cc1ccc(-c2ccccc2)cc1,inactive
14,C[C@@H]1CN([C@@H](C)CO)C(=O)CCCn2cc(nn2)CO[C@@H]1CN(C)S(=O)(=O)c1ccc(C#N)cc1,inactive
15,C[C@@H]1CCCCO[C@H](CN(C)Cc2ccc(Cl)c(Cl)c2)[C@@H](C)CN([C@@H](C)CO)C(=O)c2cc(NS(=O)(=O)c3ccc(F)cc3)ccc2O1,inactive
16,CC(C)CC#Cc1cnc2c(c1)C(=O)N([C@@H](C)CO)C[C@@H](C)[C@H](CN(C)S(=O)(=O)c1ccccc1)O2,inactive
17,C[C@@H]1CN([C@@H](C)CO)C(=O)c2c(c3ccccc3n2C)-c2ccccc2CO[C@H]1CN(C)C(=O)Nc1cccc(Cl)c1Cl,inactive
18,C[C@H](CO)N1C[C@H](C)[C@H](CN(C)S(=O)(=O)c2cccc(F)c2)Oc2ncc(C#CC3CCCC3)cc2C1=O,inactive
19,NNS(=O)(=O)c1ccc(Oc2ccc(S(=O)(=O)NN)cc2)cc1,active
20,C[C@H](CO)N1C[C@H](C)[C@H](CN(C)Cc2ccc3c(c2)OCO3)OCCCC[C@H](C)Oc2ccc(NC(=O)Nc3cccc4ccccc34)cc2C1=O,active
21,C[C@@H]1CCCCO[C@@H](CN(C)CC2CCCCC2)[C@H](C)CN([C@H](C)CO)C(=O)c2cc(NC(=O)Nc3ccc4c(c3)OCO4)ccc2O1,inactive
22,CCC[C@H](NC(=O)[C@@H]1[C@H]2CCC[C@H]2CN1C(=O)[C@@H](NC(=O)[C@@H](NC(=O)c1cnccn1)C1CCCCC1)C(C)(C)C)C(=O)C(=O)NC1CC1,active
23,Cc1ccc(S(=O)(=O)N(C)C[C@@H]2OCCCC[C@@H](C)Oc3ccc(NC(=O)C4CCCCC4)cc3C(=O)N([C@H](C)CO)C[C@@H]2C)cc1,inactive
24,O=C(C[C@H]1C=C[C@@H](NC(=O)c2cccc(F)c2)[C@@H](CO)O1)NCCN1CCCC1,inactive

row,SMILES,cytotoxicity call
1,C[C@@H]1CCCCO[C@@H](CN(C)Cc2ccc(C(F)(F)F)cc2)[C@@H](C)CN([C@H](C)CO)C(=O)c2cc(NC(=O)NC3CCCCC3)ccc2O1,inactive
2,C[C@@H]1CCCCO[C@H](CN(C)C(=O)Nc2cccc3ccccc23)[C@H](C)CN([C@@H](C)CO)C(=O)c2cc(NS(=O)(=O)c3cn(C)cn3)ccc2O1,inactive
3,Cc1noc(C)c1NC(=O)Nc1ccc2c(c1)C(=O)N([C@H](C)CO)C[C@H](C)[C@@H](CN(C)C(=O)Nc1ccc(C(F)(F)F)cc1)O2,inactive
4,CN(C)CC(=O)N[C@H]1CC[C@@H](CCNC(=O)C2CCC2)O[C@H]1CO,inactive
5,NCC(O)c1ccc(O)c(O)c1.O=C(O)C(O)C(O)C(=O)O (stereo not given),active
6,COc1ccccc1CNC(=O)C[C@H]1C[C@H]2c3cc(NC(=O)Nc4ccc(C(F)(F)F)cc4)ccc3O[C@H]2[C@@H](CO)O1,inactive
7,COc1ccc(CNC(=O)N(C)C[C@@H]2OCc3ccccc3-c3c(n(C)c4ccccc34)C(=O)N([C@@H](C)CO)C[C@H]2C)cc1,inactive
8,CO[C@@H]1CN(C)C(=O)c2ccc(NC(=O)C3CC3)cc2OC[C@H](C)N(C(=O)Cc2ccccn2)C[C@@H]1C,inactive
9,C[C@@H]1CN([C@@H](C)CO)C(=O)c2cc(NC(=O)Nc3ccccc3)ccc2O[C@@H](C)CCCCO[C@H]1CN(C)Cc1ccccc1,inactive
10,C[C@@H]1CN([C@@H](C)CO)C(=O)c2cc(NC(=O)CCCCCC(=O)Nc3ccccc3N)ccc2O[C@@H](C)CCCCO[C@@H]1CN(C)CC1CCCCC1,inactive
11,Cc1noc(C)c1S(=O)(=O)N(C)C[C@@H]1Oc2ccc(NC(=O)CCCN(C)C)cc2C(=O)N([C@@H](C)CO)C[C@@H]1C,inactive
12,COC(=O)C1C2CC3c4[nH]c5cc(OC)ccc5c4CCN3CC2CC(OC(=O)c2cc(OC)c(OC)c(OC)c2)C1OC (stereo not given),active
13,C[C@H](CO)N1C[C@H](C)[C@@H](CN(C)C(=O)Nc2cccc3ccccc23)Oc2ccc(NC(=O)C3CCCCC3)cc2C1=O,inactive
14,C[C@H]1CCCCO[C@H](CN(C)C(=O)Nc2ccc(F)cc2)[C@@H](C)CN([C@@H](C)CO)C(=O)c2cc(NC(=O)c3ccncc3)ccc2O1,inactive
15,COc1ccc(NC(=O)Nc2ccc3c(c2)CC(=O)N([C@@H](C)CO)C[C@H](C)[C@@H](CN(C)C(=O)Nc2cccc4ccccc24)O3)cc1,inactive
16,C[C@@H]1CN([C@@H](C)CO)C(=O)c2cc(NS(C)(=O)=O)ccc2O[C@H]1CN(C)Cc1ccc(C(F)(F)F)cc1,inactive
17,C[C@@H]1CN([C@@H](C)CO)C(=O)c2cc(NC(=O)Nc3ccccc3)ccc2O[C@@H](C)CCCCO[C@@H]1CN(C)S(=O)(=O)c1cccs1,inactive
18,C[C@@H]1CCCCO[C@@H](CN(C)C(=O)Cc2ccccc2)[C@@H](C)CN([C@H](C)CO)C(=O)c2cc(NC(=O)Nc3ccc4c(c3)OCO4)ccc2O1,inactive
19,C[C@@H]1CN([C@H](C)CO)C(=O)c2cc(NC(=O)C3CC3)ccc2O[C@@H]1CN(C)S(=O)(=O)c1cn(C)cn1,inactive
20,CC(C)NC(=O)N(C)C[C@H]1Oc2ccc(NC(=O)Cn3cnnn3)cc2CC(=O)N([C@H](C)CO)C[C@H]1C,inactive
21,CN(C)CCCOc1nn(Cc2ccccc2)c2ccccc12.Cl,active
22,C[C@H]1CN([C@@H](C)CO)C(=O)c2cc(NC(=O)CCCCCC(=O)Nc3ccccc3N)ccc2O[C@@H]1CN(C)CC1CCCCC1,inactive
23,C[C@@H]1CCCCO[C@H](CN(C)Cc2ccc3c(c2)OCO3)[C@H](C)CN([C@@H](C)CO)C(=O)c2cc(NC(=O)NC3CCCCC3)ccc2O1,active

# From the antibiotic and cytotoxicity screens of Wong et al. (2023)
